# Assay outcomes: PubChem, National Center for Advancing Translational Sciences (NCATS)
# An excerpt weighted towards active compounds, which were near 7.8% of everything screened.
# HCMV inh: qHTS Assay for inhibitors of the human cytomegalovirus (HCMV); AID 1259415, 2018; HFF cells, HCMV-luciferase reporter, 72 h; active compounds read low; 4.5% of 410,000 active; activity change, negative = inhibition, % at 57.5 µM; in the data active = activity change below about -60%; inconclusive = no clear call, values can overlap the other calls; inactive = above about -39%
#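 HFF cells seeded 16 h at 37C, treated with compounds, infected with luciferase-reporter HCMV at MOI 1 PFU/cell; luciferase read at 72 h post infection, normalized to buffer-only and Salinomycin controls.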
# LASV entry inh: qHTS for Inhibitors of binding or entry into cells for Lassa Virus. Lassa virus pseudotype entry inhibition, cell reporter. Potency, µM (series often up to 37.9 µM), for inactives: top-dose activity change, negative = inhibition, hits mostly inhibitors. 1.2% of 300,000 active; calls by dose curve; tested in HEK293 cells; also: potency is read from the fitted curve at half-maximal effect; nearly all actives have a fitted effect of over 50% in size
# Marburg entry inh: qHTS for inhibitors of binding or entry into cells for Marburg Virus; Marburg virus pseudotyped entry inhibition, cell reporter; 1.8% of 300,000 active; Potency, µM (doses to about 37.8 µM), inactives show at the top dose activity change, negative = inhibition, hits mostly inhibitors; AID 540276, 2011; calls by dose curve; tested in HEK293 cells; also: potency is read from the fitted curve at half-maximal effect
# VACV Venus inh: qHTS for Stage-Specific Inhibitors of Vaccinia Orthopoxvirus: Venus Reporter Primary qHTS; 0.46% of 330,000 active; AID 720580, 2013; Potency, µM (highest dose often 36.5 µM), without a hit: top-dose activity change, negative = inhibition, usual class: inhibitors; Vaccinia virus Venus reporter expression, fluorescence; calls by dose curve; tested in A549 cells; also: potency is read from the fitted curve at half-maximal effect; nearly all actives have a fitted effect of over 30% in size
# HCV inh: qHTS Assay for Inhibitors of Hepatitis C Virus (HCV). Huh7.5.1 HCVcc-Cre infection, luciferase reporter, 44 h. Potency, µM (doses to about 41.8 µM), for the others: at the highest dose activity change, negative = inhibition, most hits filed as inhibitors. 3.4% of 340,000 active. AID 651820, 2012; active = well fitted inhibition curve with a large enough effect; inconclusive = small, poorly fitted or top-dose-only effect, or another doubt; inactive = no such curve, though single readings can be large or run the other way; also: potency is read from the fitted curve at half-maximal effect
#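 Cells (1,000/well) were plated 4 h before compound, then infected with HCVcc-Cre virus (~0.5 moi). After 44 h further culture, infection was read as luciferase luminescence following a 15 min substrate incubation at room temperature.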
# VACV mCherry inh: qHTS for Stage-Specific Inhibitors of Vaccinia Orthopoxvirus: mCherry Reporter Primary qHTS; 0.63% of 310,000 active; AID 720579, 2013; Potency, µM (doses to about 36.5 µM), for inactives: at the highest dose activity change, negative = inhibition, hits mostly inhibitors; Vaccinia virus mCherry reporter infection, fluorescence; calls by dose curve; tested in A549 cells; also: potency is read from the fitted curve at half-maximal effect; nearly all actives have a fitted effect of over 35% in size
# Numbers without * were called inactive; i = inactive; ? = inconclusive; / = not tested or not shown; ! = not confirmed by another sample; [ ] = dose if it differs, or a comment. % is scaled to controls: 0 for no effect and ±100 for the full control effect.
SMILES,HCMV inh,LASV entry inh,Marburg entry inh,VACV Venus inh,HCV inh,VACV mCherry inh
O=C(NCCc1ccc(Cl)cc1)Nc1ccc(F)cc1,-31,-3%,4%[46.1 µM],-8%,5%,-16%
OC(CN1C2=NCCCN2c2ccccc21)c1ccc(Cl)cc1 (stereo not drawn),-69*,/,/,-2%,?,i
Cc1ccc(NC(=O)NC(=S)NC(=O)c2ccccc2)cc1,65,?,11%,7.1µM*,6%,?
CCOc1cccc(/C=C/c2ccc3cccc(O)c3n2)c1OC,-93*,?,?,-15%,?,?
COc1ccc(NC(=O)c2cc3c(-c4ccccc4F)nn(C)c3s2)c(OC)c1,-18,-27%[46.1 µM],9%[46.1 µM],-3%,/,-21%
O=C(CSc1ccsc1[N+](=O)[O-])N1CCCCCC1,-72*,/,/,/,0%,/
COc1cc(NS(=O)(=O)c2ccc(NC(=S)NC(=O)c3cccs3)cc2)nc(OC)n1,6,13%,6%,-12%,13%,i
CC(C)C[C@@H](CN1CCC[C@@H]1CN1C(=S)NC[C@@H]1Cc1ccc(O)cc1)N1C[C@H](Cc2ccccc2)N(CCc2ccccc2)C1=S,/,/,/,-5%,/,-4%
Cc1oc(-c2ccc(Cl)cc2)nc1CN1CCC(C(=O)NCC2CCCO2)CC1 (stereo not drawn),-14,7%[46.1 µM],-2%[46.1 µM],-12%,-19%,-5%
COc1ccc(CNc2ncnc3c2c(-c2ccccc2)cn3-c2ccc(C)c(Cl)c2)cc1,-33,3%[46.1 µM],/,-7%,/,-14%
c1ccc(CNc2nc(-c3cccs3)nc3ccccc23)cc1,-74*,4%,7%,-15%,?,-15%
Cc1cccc(N2CCN(C(=O)c3ccc4c(c3)OCCO4)CC2C)c1 (stereo not drawn),-1,-2%,4%[46.1 µM],-5%,16%,i
O=C(Nc1ccccc1)c1cc(C2CCCCN2C(=O)c2ccccc2)on1 (stereo not drawn),3,/,/,-21%,/,i
Cc1nc2c(-c3ccccc3)c(C)[nH]n2c(=O)c1Cc1ccc(C(C)C)cc1,-14,?,?,?,/,?
COc1ccc(NC(=S)N(CCc2c(C)[nH]c3ccc(C)cc23)Cc2ccco2)cc1,8,?,?,?,?,-28%
NC(=S)N/N=C1\CCOc2ccc(F)cc21,-2,?,10%[46.1 µM],0.89µM*,-6%,1.8µM*
COc1ccc(CNC(=O)c2cc3cc(OC)ccc3oc2=O)cc1,-104*!,?,?,-21%,?,-26%
O=C(CCc1nnc2n(Cc3ccccc3)c(=O)c3ccccc3n12)NCCCN1CCCCC1,-62*,24%[46.1 µM],?,-11%,-15%,-17%
O=C(COc1ccc(F)cc1)Nc1ccc(C(=O)OCc2cc(=O)n3nc(C4CC4)sc3n2)cc1,7,4%[46.1 µM],/,-9%,/,-10%
Cc1cccc(OCC(=O)N(Cc2sccc2C)C2CCS(=O)(=O)C2)c1 (stereo not drawn),-8,-13%[46.1 µM],-5%[46.1 µM],-10%,/,-17%
COC(=O)N/N=C(C)\C=C\c1ccco1,0,16%,9%,/,-4%,/
CN1CCN(Cc2ccc(-c3ccc(Cl)cc3)o2)CC1,-9,1%,?,/,14µM*,/
CCOc1ccc(C2=C(C(C)=O)Sc3nnc(C)n3N2C(C)=O)cc1,-11,?,/,?,/,?
Oc1ccccc1Oc1c(F)c(F)nc(N2CCCC2)c1F,-13,4.6µM*,?,/,-27%,/
Cc1nc(C)c(C(=O)Nc2ncc([N+](=O)[O-])s2)o1,?,5.6µM*,?,-4%,-9%,-1%
SMILES,HCMV inh,LASV entry inh,Marburg entry inh,VACV Venus inh,HCV inh,VACV mCherry inh
O=C(c1cc(-c2ccncc2)nc2ccccc12)N1CCN(Cc2ccccc2)CC1,-25,?,7.9µM*,-15%,?,-8%
O=c1oc2ccc(Cl)cc2cc1-c1nnc(Nc2cccc(C(F)(F)F)c2)s1,-64*,11%,-1%,-5%,-6%,3%
CN(C1CCCCC1)S(=O)(=O)c1ccc(NC(=S)NC(=O)c2cccs2)cc1,-39,-12%,18µM*,/,?,/
Nc1ccc2nc(-c3ccccc3)c(-c3ccccc3)nc2c1,47,-17%,-10%[46.1 µM],12%,13%,?
CCCCNC(=O)CSc1nc2cc3c(cc2c(=O)n1CCCC(=O)NCc1ccc2c(c1)OCO2)OCO3,-13,0%[46.1 µM],/,-8%,/,-7%
C[C@@H]1CN(Cc2ccc3c(c2)CN(C(=O)c2ccc(Oc4ccccc4)o2)CCO3)C[C@H](C)O1,/,/,/,-21%,/,-29%
CCS(=O)(=O)N1CCC(C(=O)NCCC(C)C)CC1,-17,-19%[46.1 µM],/,-12%,/,-6%
